Here are results for 26 molecules from PubChem BioAssay AID463082 (The Scripps Research Institute Molecular Screening Center, 2010).

Among all 330,000 compounds or so, about 4,900 (1.5%) were called active. For the sample, actives were picked, then their nearest neighbours and some compounds at random. Unmarked numbers belong to inactive results.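 Rule for the calls: active = inhibition above the mean inhibition across the screen plus 3 SD (cut at about 25% in these data); inactive = the rest.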

In this test the target is Platelet-activating factor acetylhydrolase (Homo sapiens) (UniProt Q13093). Kind of test: inhibition of plasma PAF acetylhydrolase – biochemical, fluorescence polarization, human, primary screen (AID 463082).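 Note: inhibitors block binding of the rhodamine activity-based probe so polarization drops; 0% = enzyme with DMSO and 100% = wells lacking pPAFAH.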 The conditions noted are these: recombinant pPAFAH, FP-rhodamine probe fluorescence polarization; at 3.39 µM; stronger effect = higher value. (In general: Fluorescence polarisation rises when a labelled molecule tumbles more slowly, as on binding a larger partner.)
Platelet-activating factor acetylhydrolase (Homo sapiens), sequence (Q13093 whole entry, looked up): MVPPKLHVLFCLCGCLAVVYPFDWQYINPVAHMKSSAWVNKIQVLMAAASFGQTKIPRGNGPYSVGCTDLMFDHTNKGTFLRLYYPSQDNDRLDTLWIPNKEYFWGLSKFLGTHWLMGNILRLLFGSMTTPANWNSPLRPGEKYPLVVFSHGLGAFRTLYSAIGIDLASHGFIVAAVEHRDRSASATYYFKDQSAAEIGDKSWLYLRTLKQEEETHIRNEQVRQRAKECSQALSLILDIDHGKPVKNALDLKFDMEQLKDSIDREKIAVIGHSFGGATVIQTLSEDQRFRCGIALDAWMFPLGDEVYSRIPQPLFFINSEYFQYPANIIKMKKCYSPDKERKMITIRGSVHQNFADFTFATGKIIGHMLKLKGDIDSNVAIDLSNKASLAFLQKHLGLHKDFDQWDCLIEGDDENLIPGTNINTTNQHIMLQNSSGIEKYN
As usually defined, the inhibition is the drop in the measured response relative to a control, in per cent. Regarding `O=C(Nc1ccccc1F)c1ccccc1-c1ccc(C(F)(F)F)cc1`, the inhibition is 0.76%. For the molecule `COc1ccccc1NC1=NC(c2ccc(Cl)cc2)N=C(N)N1` (stereo unspecified), the inhibition was 1.26%. As for `Cc1ccsc1C(=O)NNC(=O)COc1ccc(Br)cc1`, the inhibition was 5.73%.

For the molecule `Cc1cc(NC(=O)C(C)N2C(=O)c3ccccc3S2(=O)=O)no1` (stereo unspecified), the inhibition was 5.49%. With `CCc1nnc(SCc2cccc(F)c2)nc1CC`, the inhibition is 7.48%. Turning to `N#C/C(=C\c1ccc(O)c(O)c1)C(=O)NCc1ccccc1`, the inhibition was 28.2% (active). As for `CCOc1ccccc1NC(=O)CCc1nnc2ccc(NCc3ccco3)nn12`, the inhibition is 6.27%. With `N#CC1=C(N)Oc2cc(O)ccc2C1C1CCCCC1` (stereo unspecified) the figure was 2.82%; with `O=[N+]([O-])c1ccccc1SNc1ccccn1`, 3.58%. Take `CC(C)CC(=O)Nc1cc(C(F)(F)F)ccc1N1CCOCC1`: the inhibition is -1.9%. As to `Cc1cc(NC(=O)c2ccccc2C)no1`, the inhibition is 2.84%.

Turning to `CN(C)S(=O)(=O)c1ccc(N2CCCC2)c(C(=O)Nc2cccc(F)c2)c1`, the inhibition is -2.43%. `CN(C(=O)COC(=O)Cc1ccccc1[N+](=O)[O-])C1CCS(=O)(=O)C1` (stereo unspecified): the inhibition is -1.36%. As to `COc1ccc(/C=C/C(=O)c2cc(Br)ccc(=O)c2O)cc1`, the inhibition was 40.7% (active). With `COc1ccc(S(=O)(=O)N(C)C[C@@H]2Oc3ccc(NC(=O)Nc4c(C)noc4C)cc3C(=O)N([C@H](C)CO)C[C@@H]2C)cc1` the figure was 1.97%; with `CC(=O)Nc1cccc(Nc2nc(-c3cccs3)nc3ccccc23)c1`, -12.8%; with `O=C(C1CC(=O)N(c2ccc(Br)cc2)C1)N1CCCC1` (stereo unspecified), 2.26%. Take `Cc1cc(C(=O)CSc2nc(N)cc(=O)[nH]2)c(C)n1Cc1ccco1`: the inhibition was 13.6%. With `CCN1CC=C2C(C#N)=C(N)C(C#N)(C#N)[C@H](c3ccoc3)[C@H]2C1` the figure was 25.2% (active); with `CC[C@]12c3[nH]c4cc(CCC(=O)N(C)C)ccc4c3CCN1C(=O)[C@@H](CC(=O)NCC13CC4CC(CC(C4)C1)C3)C[C@@H]2C(=O)N1CCN(C(=O)C2CC2)CC1`, 1.87%. With `CN(C)c1ccc(N/C=C/C(=O)C(F)(F)F)cc1` the figure was 42.4% (active). As to `CCCCNS(=O)(=O)c1ccc2nc(SCC(=O)Nc3cc(C)cc(C)c3)[nH]c2c1`, the inhibition was -1.99%.

Turning to `Cc1ccc(Nc2nc(CSc3nnnn3-c3ccccc3)cc(=O)[nH]2)cc1`, the inhibition was 27.2% (active). With `N#CC1=C(N)N(c2ccc(F)cc2)C(=O)C1` the figure was -0.02%; with `O=C(CNC(=O)C1COc2ccccc2O1)N/N=C/c1cc(Br)c(O)c(Br)c1` (stereo unspecified), 26.3% (active). For `C=C(C)CNC(=S)N/N=C/c1ccccc1OCC(=O)O`, the inhibition was 0.9%.
